# According to the supplement of paper PMC10849652:
# About 7,900 targets were measured; listed, in parts, are those with a hit and a random draw of the rest. About 0.6% of all pairs of compound and target were hits. Unmarked numbers belong to inactive results.
# What was measured:
# Assay in all cases: log2 fold change, soluble protein after heating vs DMSO (PISA); higher = thermal stabilisation; K562 cells, 10 uM, 30 min; active = over 0.2 and 3.5 SD of the protein, either way, in both replicates (recomputed)
# IRAK-1-4 Inhibitor I = compound: C1COCCN1CCN2C3=CC=CC=C3N=C2NC(=O)C4=CC(=CC=C4)[N+](=O)[O-] [IRAK-1-4 Inhibitor I]
# Summary of the method: (§1)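 Quantification of soluble protein used TMTpro 16plex LC-MS/MS, with channel sums equalised. Samples were the supernatant after 21,000xg for 90 min of pooled aliquots from K562 cells (2×10^6 cells/mL) treated with 10 μM compound for 30 min, heated for 3 min over 48°C-58°C, and extracted in PBS with 0.5% NP-40 at 4°C. Values, from duplicates, describe thermal stability against control samples on a log2 fold-change scale.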
# ibrutinib = compound: C=CC(=O)N1CCC[C@@H](n2nc(-c3ccc(Oc4ccccc4)cc3)c3c(N)ncnc32)C1 [ibrutinib]
# Summary of the method: as §1
# [1] = compound: CC(=O)c1cnc2ccc(-c3cc(Cl)c(O)c(Cl)c3)nc2c1N[C@H]1CC[C@H](CN(C)C)CC1
# Summary of the method: as §1
# ralimetinib = compound: CC(C)(C)Cn1c(N)nc2ccc(-c3[nH]c(C(C)(C)C)nc3-c3ccc(F)cc3)nc21 [ralimetinib]
# Summary of the method: as §1
# [2] = compound: CC(C)(O)CC(=O)NCCn1ccc2ncnc(Nc3ccc(Oc4cccc(C(F)(F)F)c4)c(Cl)c3)c21
# Summary of the method: as §1
# [3] = compound: CC(C)C1=C2N=C(C=C(N2N=C1)NCC3=CC=CC=C3)NCCCCCCN
# Summary of the method: as §1
# [4] = compound: CC(C)C[C@@H](C=O)NC(=O)[C@H](CC(C)C)NC(=O)[C@H](CC(C)C)NC(=O)OCc1ccccc1
# Summary of the method: as §1
# pinometostat = compound: CC(C)N(C[C@H]1O[C@@H](n2cnc3c(N)ncnc32)[C@H](O)[C@@H]1O)[C@H]1C[C@@H](CCc2nc3cc(C(C)(C)C)ccc3[nH]2)C1 [pinometostat]
# Summary of the method: as §1
# [5] = compound: CC1=C(C(CC(=O)N1)C2=CC=C(C=C2)C(F)(F)F)C(=O)NC3=C(C=C4C(=C3)C=NN4)F
# Summary of the method: as §1
# [6] = compound: CC1=C(C2=C(C=C1)C(=O)C3=CC=CC=C3N2CCCN)C
# Summary of the method: as §1
# Chain of UniProt P35222 (P35222 whole entry, looked up): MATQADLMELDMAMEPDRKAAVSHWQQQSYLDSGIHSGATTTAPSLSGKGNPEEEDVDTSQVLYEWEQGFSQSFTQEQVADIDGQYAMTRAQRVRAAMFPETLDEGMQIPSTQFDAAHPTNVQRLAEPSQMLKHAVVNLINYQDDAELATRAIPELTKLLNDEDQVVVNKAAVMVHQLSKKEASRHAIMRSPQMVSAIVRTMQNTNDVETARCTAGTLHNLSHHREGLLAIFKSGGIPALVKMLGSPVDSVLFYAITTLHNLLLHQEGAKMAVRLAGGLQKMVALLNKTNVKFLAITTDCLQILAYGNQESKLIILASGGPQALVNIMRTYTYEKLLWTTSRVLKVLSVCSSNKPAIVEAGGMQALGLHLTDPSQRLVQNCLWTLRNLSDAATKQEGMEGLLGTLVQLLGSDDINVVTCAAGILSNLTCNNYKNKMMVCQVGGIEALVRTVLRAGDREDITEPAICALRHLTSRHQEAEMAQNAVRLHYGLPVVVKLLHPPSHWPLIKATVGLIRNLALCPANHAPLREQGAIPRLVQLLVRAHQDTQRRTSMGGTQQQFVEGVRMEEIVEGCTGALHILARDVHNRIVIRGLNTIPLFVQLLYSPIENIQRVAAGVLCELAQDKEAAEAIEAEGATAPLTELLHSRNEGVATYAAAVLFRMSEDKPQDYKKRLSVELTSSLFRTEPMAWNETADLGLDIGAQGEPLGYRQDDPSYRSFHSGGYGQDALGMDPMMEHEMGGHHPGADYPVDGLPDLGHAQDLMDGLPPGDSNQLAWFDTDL
# Chain of UniProt Q7L576 (Q7L576 whole entry, looked up): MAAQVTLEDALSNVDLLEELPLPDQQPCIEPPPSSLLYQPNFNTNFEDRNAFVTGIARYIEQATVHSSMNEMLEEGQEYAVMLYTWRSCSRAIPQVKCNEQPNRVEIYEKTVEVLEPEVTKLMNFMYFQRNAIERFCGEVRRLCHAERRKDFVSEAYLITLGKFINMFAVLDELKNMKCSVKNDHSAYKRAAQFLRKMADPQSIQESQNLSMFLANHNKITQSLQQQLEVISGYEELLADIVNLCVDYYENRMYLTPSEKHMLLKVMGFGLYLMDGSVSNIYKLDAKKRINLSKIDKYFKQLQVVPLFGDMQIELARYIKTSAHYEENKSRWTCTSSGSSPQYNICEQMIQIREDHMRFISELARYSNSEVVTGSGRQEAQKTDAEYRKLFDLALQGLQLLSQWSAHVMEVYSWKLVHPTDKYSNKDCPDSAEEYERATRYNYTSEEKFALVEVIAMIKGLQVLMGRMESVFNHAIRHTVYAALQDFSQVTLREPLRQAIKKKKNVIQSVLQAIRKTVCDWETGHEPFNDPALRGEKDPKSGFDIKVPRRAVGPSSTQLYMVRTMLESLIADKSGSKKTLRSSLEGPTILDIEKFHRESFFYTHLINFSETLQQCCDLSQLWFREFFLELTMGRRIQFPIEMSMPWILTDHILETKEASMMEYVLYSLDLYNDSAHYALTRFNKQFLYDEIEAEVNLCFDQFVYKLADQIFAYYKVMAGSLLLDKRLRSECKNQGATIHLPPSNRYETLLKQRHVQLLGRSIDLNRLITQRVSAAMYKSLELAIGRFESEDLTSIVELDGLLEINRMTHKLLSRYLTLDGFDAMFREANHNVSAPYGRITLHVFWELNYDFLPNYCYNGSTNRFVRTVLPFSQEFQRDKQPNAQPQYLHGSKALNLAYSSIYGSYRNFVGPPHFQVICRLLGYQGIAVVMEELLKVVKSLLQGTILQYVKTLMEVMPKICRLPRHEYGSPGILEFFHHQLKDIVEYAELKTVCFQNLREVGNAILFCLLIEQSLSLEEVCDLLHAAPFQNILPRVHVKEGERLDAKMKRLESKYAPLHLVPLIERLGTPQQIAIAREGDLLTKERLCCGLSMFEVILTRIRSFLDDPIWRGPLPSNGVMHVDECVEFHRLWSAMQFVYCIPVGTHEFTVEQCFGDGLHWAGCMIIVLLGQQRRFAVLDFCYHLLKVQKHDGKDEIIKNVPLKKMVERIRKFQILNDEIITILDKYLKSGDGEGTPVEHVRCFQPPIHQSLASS
# Chain of UniProt O76075 (O76075 whole entry, looked up): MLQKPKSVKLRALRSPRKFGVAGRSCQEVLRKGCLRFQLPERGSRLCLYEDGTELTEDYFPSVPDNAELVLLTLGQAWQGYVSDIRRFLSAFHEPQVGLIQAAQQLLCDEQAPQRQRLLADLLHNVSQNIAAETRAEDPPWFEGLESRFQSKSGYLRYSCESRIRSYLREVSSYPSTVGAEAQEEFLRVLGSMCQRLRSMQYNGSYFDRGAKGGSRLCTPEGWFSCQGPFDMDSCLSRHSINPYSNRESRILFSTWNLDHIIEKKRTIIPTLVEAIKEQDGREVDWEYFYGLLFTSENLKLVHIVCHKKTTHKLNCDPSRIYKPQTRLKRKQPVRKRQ
# Chain of UniProt O60610 (O60610 whole entry, looked up): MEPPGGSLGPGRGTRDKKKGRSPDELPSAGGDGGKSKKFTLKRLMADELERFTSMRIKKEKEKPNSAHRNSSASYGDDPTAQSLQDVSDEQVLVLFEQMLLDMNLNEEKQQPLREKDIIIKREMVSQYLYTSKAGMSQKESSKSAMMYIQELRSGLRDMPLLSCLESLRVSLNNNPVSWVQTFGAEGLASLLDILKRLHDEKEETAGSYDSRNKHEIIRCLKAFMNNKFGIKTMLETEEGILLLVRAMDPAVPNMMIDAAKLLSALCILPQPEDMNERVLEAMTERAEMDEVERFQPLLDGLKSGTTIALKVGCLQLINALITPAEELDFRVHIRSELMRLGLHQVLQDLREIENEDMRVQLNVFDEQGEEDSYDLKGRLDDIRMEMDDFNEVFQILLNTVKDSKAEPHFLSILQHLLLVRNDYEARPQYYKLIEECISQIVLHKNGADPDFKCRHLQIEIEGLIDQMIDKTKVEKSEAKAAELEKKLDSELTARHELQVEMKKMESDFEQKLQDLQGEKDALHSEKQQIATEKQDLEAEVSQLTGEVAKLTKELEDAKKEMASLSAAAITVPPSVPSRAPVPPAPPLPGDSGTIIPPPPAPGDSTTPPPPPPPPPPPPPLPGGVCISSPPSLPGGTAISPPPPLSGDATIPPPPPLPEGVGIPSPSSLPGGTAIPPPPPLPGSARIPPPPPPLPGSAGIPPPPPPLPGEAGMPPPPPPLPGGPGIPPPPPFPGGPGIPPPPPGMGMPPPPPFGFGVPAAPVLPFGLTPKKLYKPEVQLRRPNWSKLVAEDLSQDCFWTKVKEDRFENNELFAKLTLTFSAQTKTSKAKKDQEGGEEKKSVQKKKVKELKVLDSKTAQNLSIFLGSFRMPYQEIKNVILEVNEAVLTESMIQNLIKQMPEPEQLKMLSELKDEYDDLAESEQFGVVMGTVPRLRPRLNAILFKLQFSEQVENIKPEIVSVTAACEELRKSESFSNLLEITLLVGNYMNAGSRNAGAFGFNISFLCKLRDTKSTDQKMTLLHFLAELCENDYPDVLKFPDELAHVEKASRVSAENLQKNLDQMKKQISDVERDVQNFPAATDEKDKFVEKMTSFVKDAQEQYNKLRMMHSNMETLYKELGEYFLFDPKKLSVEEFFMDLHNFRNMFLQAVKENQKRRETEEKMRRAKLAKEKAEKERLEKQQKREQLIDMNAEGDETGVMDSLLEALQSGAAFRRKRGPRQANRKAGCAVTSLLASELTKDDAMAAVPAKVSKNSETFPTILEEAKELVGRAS
# Chain of UniProt Q96F86 (Q96F86 whole entry, looked up): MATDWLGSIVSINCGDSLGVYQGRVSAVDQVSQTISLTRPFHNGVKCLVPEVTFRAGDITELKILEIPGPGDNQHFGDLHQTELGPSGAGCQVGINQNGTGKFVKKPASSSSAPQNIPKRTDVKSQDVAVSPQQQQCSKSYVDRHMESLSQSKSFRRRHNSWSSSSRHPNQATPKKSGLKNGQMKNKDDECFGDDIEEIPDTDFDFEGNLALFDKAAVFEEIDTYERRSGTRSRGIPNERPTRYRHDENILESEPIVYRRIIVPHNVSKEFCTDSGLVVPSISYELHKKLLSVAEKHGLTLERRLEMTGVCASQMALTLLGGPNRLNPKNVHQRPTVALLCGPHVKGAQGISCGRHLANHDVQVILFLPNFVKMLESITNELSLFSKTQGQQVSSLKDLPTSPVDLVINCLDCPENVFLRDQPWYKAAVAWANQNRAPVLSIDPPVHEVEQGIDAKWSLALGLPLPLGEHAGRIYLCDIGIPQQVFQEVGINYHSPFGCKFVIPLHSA
# Chain of UniProt Q8N5C7 (Q8N5C7 whole entry, looked up): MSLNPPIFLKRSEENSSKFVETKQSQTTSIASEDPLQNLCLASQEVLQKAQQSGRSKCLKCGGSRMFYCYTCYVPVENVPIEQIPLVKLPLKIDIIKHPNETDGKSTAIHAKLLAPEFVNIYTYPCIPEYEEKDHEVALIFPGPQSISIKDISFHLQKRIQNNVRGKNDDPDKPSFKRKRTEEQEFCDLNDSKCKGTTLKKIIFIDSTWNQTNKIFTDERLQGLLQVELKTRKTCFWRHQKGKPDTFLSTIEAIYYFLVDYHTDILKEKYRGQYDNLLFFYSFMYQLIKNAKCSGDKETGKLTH
# Chain of UniProt Q9BW60 (Q9BW60 whole entry, looked up): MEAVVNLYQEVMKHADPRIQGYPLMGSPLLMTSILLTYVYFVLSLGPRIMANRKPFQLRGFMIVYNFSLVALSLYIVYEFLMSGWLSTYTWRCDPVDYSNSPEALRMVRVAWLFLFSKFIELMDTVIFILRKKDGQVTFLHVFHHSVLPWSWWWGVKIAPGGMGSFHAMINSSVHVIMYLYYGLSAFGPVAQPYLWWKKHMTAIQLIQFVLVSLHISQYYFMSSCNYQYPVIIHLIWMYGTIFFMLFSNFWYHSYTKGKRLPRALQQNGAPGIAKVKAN
# Chain of UniProt Q96GE9 (Q96GE9 whole entry, looked up): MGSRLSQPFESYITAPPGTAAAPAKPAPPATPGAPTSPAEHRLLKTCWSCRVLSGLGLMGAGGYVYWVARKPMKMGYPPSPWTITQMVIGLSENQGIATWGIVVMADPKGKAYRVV
Target,log2 fold change (IRAK-1-4 Inhibitor I),log2 fold change (ibrutinib),log2 fold change [1],log2 fold change (ralimetinib),log2 fold change [2],log2 fold change [3],log2 fold change [4],log2 fold change (pinometostat),log2 fold change [5],log2 fold change [6]
DFFB (UniProt O76075),-0.002,-0.047,0.011,0.005,-0.148,0.066,0.045,0.008,-0.052,0.009
CTSC (UniProt P53634),0.008,0.011,-0.003,-0.034,0.016,-0.061,0.015,-0.031,-0.018,-0.038
DIAPH1 (UniProt O60610),-0.128,-0.061,0.072,0.168,0,-0.373 (active),0.07,0.213,-0.017,-0.08
EXOC7 (UniProt Q9UPT5),-0.047,-0.029,0.002,0.049,-0.109,-0.276,0.044,0.043,0.041,0.045
EXTL2 (UniProt Q9UBQ6),-0.018,0.019,-0.073,-0.061,0.062,0.01,0.041,0,0.021,0.12
EDC4 (UniProt Q6P2E9),-0.041,-0.001,-0.387 (active),0.019,0.007,-0.181,0.022,0.05,-0.016,-0.032
EDC3 (UniProt Q96F86),-0.029,-0.082,-0.643 (active),0.013,-0.117,-0.223,0.019,0.011,0.039,-0.049
CYFIP1 (UniProt Q7L576),-0.001,-0.019,-0.07,-0.013,-0.056,-0.042,-0.013,0.001,0.009,0.026
EXOC5 (UniProt O00471),-0.062,-0.002,-0.01,0.015,-0.03,-0.344 (active),0.014,0.078,0,-0.061
FADS3 (UniProt Q9Y5Q0),0.029,0.018,-0.031,-0.064,-0.121,-0.011,0.102,0.038,-0.033,0.054
FAF2 (UniProt Q96CS3),0,-0.026,-0.034,0.103,-0.029,-0.044,0.03,0.053,0.008,0.044
EIF4E2 (UniProt O60573),0.064,-0.007,-0.272,0.012,-0.036,-0.109,0.118,0.043,0.056,0.116
DMAC1 (UniProt Q96GE9),0.018,0.048,0.034,-0.011,0.072,0.019,0.067,-0.002,0.063,-0.013
DHX40 (UniProt Q8IX18),0.047,-0.04,-0.069,-0.036,-0.07,-0.075,-0.038,0.047,0.061,0.096
CTNNB1 (UniProt P35222),-0.028,-0.116,0.263,-0.045,-0.056,-0.007,0.081,-0.021,-0.057,0.003
DTNBP1 (UniProt Q96EV8),0.069,-0.025,0.038,-0.136,-0.058,-0.009,-0.029,-0.044,-0.01,0.092
DDX46 (UniProt Q7L014),-0.113,-0.034,-0.299,-0.095,-0.18,-0.034,0.026,-0.066,-0.107,0.152
ERCC6 (UniProt Q03468),0.05,-0.079,0.11,0.05,-0.094,-0.015,0.018,-0.078,0.157,-0.041
ELOVL1 (UniProt Q9BW60),0.079,-0.006,0.018,0.029,-0.197,-0.628 (active),0.036,0.063,0.016,0.099
DOHH (UniProt Q9BU89),0.127,0.137,0.103,0.004,0.244,0.045,-0.106,0.011,0.02,0.189
DDX39A (UniProt O00148),-0.034,0.099,-0.224,0.003,-0.142,-0.327 (active),0.042,0.075,0.092,-0.28
CUX1 isoform 2 (UniProt Q13948),0.042,0.017,-0.032,0.036,-0.101,0.045,0.042,0.055,0.013,0.049
CYP51A1 (UniProt Q16850),-0.129,0.039,-0.028,0.064,0.245,0.782 (active),0.07,0.045,-0.013,-0.006
EXOC1 (UniProt Q9NV70),-0.085,-0.015,-0.033,0.112,-0.151,-0.419 (active),0.018,0.214,0.052,0.071
DCAF10 (UniProt Q5QP82),0,0,-0.006,-0.082,-0.041,0.02,0.026,-0.016,0.061,0.01
ECPAS (UniProt Q5VYK3),-0.117,-0.09,0.009,0.082,-0.139,-0.094,0.564 (active),0.055,0.021,0.092
DNAJB1 (UniProt P25685),-0.059,-0.011,-0.017,0,-0.012,-0.015,-0.065,-0.086,-0.004,0.022
DTWD1 (UniProt Q8N5C7),0.043,0.014,0.076,0,-0.022,0.161,-0.021,-0.026,-0.109,0.136
